An excerpt weighted towards active compounds, which were near 2.5% of everything screened.
HDAC3 inhib: HDAC3 deacetylase inhibitors, primary screen, biochemical, fluorescence, cell-free homogeneous | Histone deacetylase 3 (Homo sapiens), O15379 | recombinant HDAC3, fluorogenic peptide/trypsin coupled | inhibition, % at 8.3 µM | 320,000 tested, 0.15% active | AID 2718, 2010; in the data active = inhibition above about 26%, passing the limit was not always enough
G6PDH CS: L. mesenteroides G6PDH inhibitors, counter-screen for G6PDH-coupled screening assays, biochemical, Leuconostoc mesenteroides enzyme | glucose-6-phosphate dehydrogenase [Leuconostoc mesenteroides] | Purified L. mesenteroides G6PDH, diaphorase/resazurin coupled fluorescence, 45 min | inhibition, % at 5 µM | 200,000 tested, 0.12% active; in the data active = inhibition above about 50%
p97 ATPase inh: inhibitors of human p97 ATPase, primary screen, biochemical; recombinant p97 ATPase, Kinase-Glo ATP luminescence, 3 h; inhibition, % at 8 µM; 220,000 tested, 0.42% active; in the data active = inhibition above about 15%;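 also: 0% = DMSO vehicle and 100% = wells lacking enzyme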
PfM18AAP inh: PfM18AAP inhibitors, malaria aminopeptidase, primary screen, biochemical, QFRET, recombinant enzyme. M18 aspartyl aminopeptidase (Plasmodium falciparum 3D7). inhibition, % at 7.35 µM. H-Glu-NHMec fluorogenic cleavage. 290,000 tested, 1.2% active;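 active = inhibition above the campaign mean inhibition over all tested compounds plus 3 SD, cut at about 28% in these data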;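 also: 0% = plate median of test compound wells and 100% = 2 mM ZnCl2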
SUMO HTRF inh: inhibitors of in vitro SUMOylation cascade, primary screen, biochemical, HTRF, uHTS; SUMO-conjugating enzyme UBC9 (Homo sapiens), P63279; HTRF SUMOylation assay, SAE1/SAE2 + UBC9; inhibition, % at 35 µM; 290,000 tested, 0.36% active; in the data active = inhibition above about 50%, passing the limit was not always enough
Target sequence (P63279 whole entry, looked up): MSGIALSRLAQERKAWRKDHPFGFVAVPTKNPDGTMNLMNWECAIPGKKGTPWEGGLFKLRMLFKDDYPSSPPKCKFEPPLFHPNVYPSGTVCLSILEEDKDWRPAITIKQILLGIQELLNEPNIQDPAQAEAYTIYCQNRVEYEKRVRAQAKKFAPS
PHOSPHO1 block: PubChem AID 1565; recombinant PHOSPHO1, absorbance phosphatase assay; inhibition, % at 13.3 µM; 290,000 tested, 1.1% active; in the data active = inhibition above about 60%
Target sequence (Q8TCT1 whole entry, looked up): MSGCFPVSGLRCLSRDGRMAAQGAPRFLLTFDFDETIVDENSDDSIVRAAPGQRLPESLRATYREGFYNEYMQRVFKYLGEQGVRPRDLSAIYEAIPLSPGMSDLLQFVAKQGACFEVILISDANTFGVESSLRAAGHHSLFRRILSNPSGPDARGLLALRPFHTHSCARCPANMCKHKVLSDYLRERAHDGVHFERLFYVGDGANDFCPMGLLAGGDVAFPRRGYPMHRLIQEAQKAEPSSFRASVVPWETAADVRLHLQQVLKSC
* = called active by the depositor; ? = inconclusive; nt = no result shown.

SMILES	HDAC3 inhib	G6PDH CS	p97 ATPase inh	PfM18AAP inh	SUMO HTRF inh	PHOSPHO1 block
Cc1cccc(NC(=S)NNC(=O)c2sccc2C)c1	2	1	-2	0	11	80*
COc1ccc(CCNC(=S)Nc2ccc(S(=O)(=O)Nc3ncccn3)cc2)cc1OC	2	nt	nt	-4	9	67*
O=C(Cc1ccccc1)NNC(=S)NC(=O)c1cccs1	-2	nt	6	12	-13	86*
CCCC(=O)OCCNc1cc(SCc2ccco2)c2nonc2c1[N+](=O)[O-]	?	-6	2	-10	90*	9
C=CCCC(=O)Nc1nc(C)c(-c2csc(Nc3cc(OC)ccc3OC)n2)s1	-4	13	5	1	1	72*
O=C(c1ccncc1)N1CCN(S(=O)(=O)c2cccc(C(F)(F)F)c2)CC1	5	nt	nt	nt	nt	nt
Cc1ccc(S(=O)(=O)NCC(=O)OCc2nnc(-c3ccccc3)o2)cc1	-1	nt	nt	2	9	65*
Cc1[nH]n(-c2ccccc2)c(=O)c1C=NCCc1ccccc1	1	13	-2	-4	13	44
COc1ccc(S(=O)(=O)Nc2c(NC3CCCCC3)c3ccccc3oc2=O)cc1OC	-1	nt	nt	3	4	26
O=C(O)CSc1nnc(NC(=O)CN2CCOCC2)s1	3	nt	nt	4	3	nt
Cc1cc(Cl)ccc1NNC(=O)c1cccs1	0	nt	11	18	8	6
CN(C)C(=O)c1cc(C(=O)c2ccc(Cl)cc2Cl)c[nH]1	-2	nt	nt	-11	12	-7
Cc1ccc(Cn2cccc(NC(=O)NC3CCCCC3)c2=O)cc1	-3	11	-4	5	19	66*
Cc1[nH]n(-c2ccccc2)c(=O)c1/C=N/Nc1nncc(-c2ccccc2)n1	15	-12	1	2	-80	67*
Cc1cc(=O)oc2c(C)c(OC(C)C(=O)NCCCN3CCOCC3)ccc12 (configuration not stated)	-11	nt	nt	-3	nt	64*
OCC(CO)(CO)N=Cc1cc(Br)ccc1O	-1	2	2	1	21	-11
O=C(Oc1ccc(-n2cnnn2)cc1)c1ccco1	36*	7	1	-2	16	-14
O=C(O)CCCN1C(=O)/C(=C/C=C/c2ccco2)SC1=S	-2	nt	7	26	70	6
C=CCOC(=O)C1=C(C)NC(SCC(=O)Nc2nccs2)=C(C#N)C1c1cccs1 (configuration not stated)	2	8	-8	-10	9	62*
O=C(CCn1c2c(c3ccccc31)CCCC2)NNC(=O)c1ccccc1C(=O)O	-2	nt	7	-4	-12	4
COCCn1c(C)cc(C2=NNC(=Nc3ccccc3)SC2)c1C	6	4	6	3	-4	102*
CC(NC(=O)COC(=O)c1cc(S(=O)(=O)N2CCOCC2)ccc1F)c1ccccc1 (configuration not stated)	-3	nt	nt	nt	nt	nt
O=C(Nc1cccc(-c2nc3ccccc3[nH]2)c1)c1ccccn1	1	nt	nt	31*	5	18
O=C(Nc1ccc(N2C(=O)C3C4C=CC(C4)C3C2=O)cc1)Nc1cccnc1 (configuration not stated)	-15	3	4	-3	56*	-3
O=C(O)Cc1cn(Cc2ccc(F)cc2)c2ccccc12	0	2	4	2	17	-5
SMILES	HDAC3 inhib	G6PDH CS	p97 ATPase inh	PfM18AAP inh	SUMO HTRF inh	PHOSPHO1 block
Cc1ccc(C)c(/C=N/n2cc(-c3ccccc3)[nH]c2=S)c1	-4	-8	2	29*	8	-29
CCn1c(SCC(=O)N2CCOCC2)nnc1C(C)NC(=O)c1ccccc1 (configuration not stated)	0	nt	nt	6	12	63*
CC(C)(C)c1cc(-c2nc(N)nc(N)n2)c(O)c(C(C)(C)C)c1	29*	nt	nt	nt	nt	nt
Clc1nssc1=Nc1ccccc1	nt	6	5	17	-3	97*
CCOC(=O)C1=C(C)Nc2nc(SCC)nn2C1c1ccc(OC)cc1 (configuration not stated)	3	9	0	3	20	-16
Cc1ccc(-n2c(C)cc(C(=O)CSc3nncs3)c2C)cc1	5	7	-4	10	28	89*
Cc1cc(/C([O-])=C(/C(=S)Nc2ccc(F)cc2)[n+]2ccccc2)c(C)n1-c1ccc(F)cc1	5	10	4	9	26	96*
CN(C)c1ccc(C(c2nnnn2C(C)(C)C)N2CCN(C(=O)c3ccco3)CC2)cc1 (configuration not stated)	10	1	0	20	17	88*
S=c1[nH]nc(-c2cccnc2)n1/N=C/C=C/c1ccccc1	8	5	7	20	7	67*
Cc1ccc(N(C(=O)C(F)(F)F)C(C(=O)NC2CCCCC2)c2cccs2)cc1C (configuration not stated)	2	4	5	1	10	60*
Oc1ccc(-c2csc(Nc3ncccn3)n2)cc1	-7	-1	3	-16	10	40
O=C(O)CC(C(=O)O)N1C(=O)/C(=C/C=C/c2ccco2)SC1=S (configuration not stated)	5	nt	13	31*	nt	17
O=C(NN1CC(C(=O)OCc2ccc(Cl)cc2Cl)CC1=O)c1ccccc1 (configuration not stated)	3	nt	nt	0	0	61*
CC(C)c1ccc(NC(=O)c2ccc(NC3=NC4CS(=O)(=O)CC4S3)cc2)cc1 (configuration not stated)	-5	nt	nt	0	-7	18
CCn1c(C)[n+](CC(O)COCC2CC=CCC2)c2ccccc21 (configuration not stated)	5	1	2	9	-7	104*
O=C(Nc1ccc(Cl)cc1)c1cccs1	9	8	6	7	-2	-6
Cc1cc(C)n(Cc2n[nH]c(=S)n2Cc2ccccc2)n1	2	4	3	13	36	90*
O=c1[nH]c(SCc2ccccc2)nc2[nH]ncc12	-3	10	2	26	2	64*
Cc1ccc(S(=O)(=O)C(C#N)c2nc3ccccc3nc2N2CCN(C)CC2)cc1 (configuration not stated)	-1	7	1	4	38	-17
O=C(Cn1ccc(NC(=O)OCc2ccccc2)nc1=O)NCc1nc2ccccc2[nH]1	6	nt	nt	nt	nt	nt
COc1ccc(C(=O)N2CCCC(N3CCN(c4ccccc4F)CC3)C2)c(OC)n1 (configuration not stated)	-10	nt	nt	-2	0	41
N=C1S/C(=C\c2ccco2)C(=O)N1c1ccc2c(c1)OCO2	10	1	4	4	nt	-14
COC(c1ccccc1)c1nnc(CCC(=O)NCCCc2ccccc2)o1 (configuration not stated)	4	12	7	-1	12	39
Cc1ccc(NC(=O)CSCC(=O)Nc2ccccc2N2CCCC2)cc1	-1	nt	nt	nt	nt	nt
